Shown are actives, neighbours in structure and some others; about 1.4% of the full set was active somewhere.
AF4-AF9 inh = MLL-AF4/AF9 protein interaction inhibition | P42568 | AlphaScreen, biotin-AF4 peptide binding to FLAG-AF9 | inhibition, % at 10 µM | 0.47% of 350,000 active;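 active = every replicate reaching a set inhibition limit, whatever the replicate mean, cut at about 25% in these data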
PGC1a acetyl inh = lowers PGC1a acetylation signal in U2OS cells | inhibition, % at 15.6 µM | 0.17% of 350,000 active | AlphaScreen anti-acetyl-lysine; with virally co-expressed GCN5 acetyltransferase;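 active = every replicate shows inhibition of at least 40%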
ERAP1 inh = ERAP1 (human) enzyme inhibition. recombinant ERAP1, Leu-AMC fluorescence, 60 min. inhibition, % at 10.7 µM. 0.15% of 340,000 active;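 active = mean replicate inhibition of at least 30%, or all replicates individually reaching that 30% level; inactive = mean below 30% and not every replicate reaching it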
RAD54 inh = blocks human RAD54 Holliday junction branch migration. Q92698. 0.14% of 360,000 active. FAM/BHQ fluorescence. AID 602329. inhibition, % at 10.4 µM;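 active = mean normalized replicate activity at least 40 and at least half of replicates scoring 40 or more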;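 note: inhibitors cause a drop in the FAM fluorescence signal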
RAD52 inh = inhibitors of human RAD52 DNA annealing; 0.46% of 360,000 active; recombinant RAD52 DNA annealing, FRET fluorescence; inhibition, % at 18.7 µM; AID 651710;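 active = every replicate showing at least 50% inhibition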
Target sequence (P43351 whole entry, looked up): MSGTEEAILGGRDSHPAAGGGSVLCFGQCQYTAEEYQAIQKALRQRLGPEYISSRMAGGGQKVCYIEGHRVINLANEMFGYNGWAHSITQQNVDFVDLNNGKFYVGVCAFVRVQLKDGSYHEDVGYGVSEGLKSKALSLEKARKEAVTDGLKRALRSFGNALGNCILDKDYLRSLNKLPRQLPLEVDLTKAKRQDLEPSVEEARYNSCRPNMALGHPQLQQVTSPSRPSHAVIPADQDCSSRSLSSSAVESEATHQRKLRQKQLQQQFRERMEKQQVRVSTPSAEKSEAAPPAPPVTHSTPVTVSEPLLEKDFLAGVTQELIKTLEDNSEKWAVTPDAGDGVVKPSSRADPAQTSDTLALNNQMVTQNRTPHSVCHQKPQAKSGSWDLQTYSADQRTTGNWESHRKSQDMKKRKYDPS
GSIS activator = primary screen for activators of insulin secretion dependent on glucose, INS-1E cells, GLuc reporter luminescence; INS-1E GLuc reporter insulin secretion, 2-3 h; activation, % at 16.6 µM; 0.61% of 370,000 active; AID 743287;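 active = lowest replicate activation of at least 40%, so every replicate reaches that level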
Hits are given with their value; ! = a repeat was not active.

What do the screens show for `Cc1cccn2c(=O)c3cc(C(=O)NCC4CCCO4)c(=N)n(CCN4CCOCC4)c3nc12` (stereo not drawn)?
PGC1a acetyl inh: inactive; ERAP1 inh: inactive; RAD54 inh: inactive; RAD52 inh: inactive

What do the screens show for `CC(C)Sc1nc2c(c(=O)[nH]c(=O)n2C)n1Cc1ccc(Cl)cc1`?
PGC1a acetyl inh: inactive; RAD54 inh: inactive; GSIS activator: 77

Results for C[C@H](CO)N1C[C@H](C)[C@@H](CN(C)S(=O)(=O)c2ccc(F)cc2)Oc2c(NC(=O)NC3CCCCC3)cccc2C1=O ?
AF4-AF9 inh: 49!; PGC1a acetyl inh: inactive; ERAP1 inh: inactive; RAD54 inh: inactive; RAD52 inh: inactive; GSIS activator: inactive

How did Nc1nc2c(s1)CCCCCCCCCC2 do in these assays?
AF4-AF9 inh: inactive; PGC1a acetyl inh: inactive; ERAP1 inh: inactive; RAD54 inh: inactive; RAD52 inh: inactive

How did CNc1nc(Oc2cccc(F)c2)c2sccc2n1 do in these assays?
AF4-AF9 inh: inactive; PGC1a acetyl inh: inactive; ERAP1 inh: inactive; RAD54 inh: inactive; RAD52 inh: inactive; GSIS activator: inactive

Results for CCCC#Cc1ccc(CC[C@H]2O[C@H]3CC[C@@H](CO)O[C@H]3C[C@H]2n2cc(C(C)(C)O)nn2)cc1 ?
AF4-AF9 inh: inactive; PGC1a acetyl inh: inactive; ERAP1 inh: inactive; RAD52 inh: inactive

How did C[C@@H]1CN([C@H](C)CO)C(=O)c2cccc(NC(=O)C3CCCCC3)c2O[C@H]1CN(C)Cc1ccc(C(=O)Nc2ccccc2N)cc1 do in these assays?
AF4-AF9 inh: inactive; PGC1a acetyl inh: inactive; ERAP1 inh: inactive; RAD54 inh: inactive; RAD52 inh: inactive; GSIS activator: inactive

Results for CC(=O)N1[C@@H]2c3ccc(/C=C/c4ccccc4)c(=O)n3C[C@H]1[C@H](CO)[C@H]2C(=O)N1CCOCC1 ?
AF4-AF9 inh: inactive; PGC1a acetyl inh: inactive; ERAP1 inh: 88.1; RAD52 inh: inactive; GSIS activator: inactive

How did COc1ccc2c3c([nH]c2c1)[C@H](CO)NCC31CCN(C(=O)Nc2ccc(F)cc2)CC1 do in these assays?
GSIS activator: inactive

Results for COc1ccc2c3c(n(C)c2c1)[C@H](CO)NCC31CCN(Cc2ccc(F)cc2)CC1 ?
GSIS activator: inactive

What do the screens show for `Cc1nnc(SCC(=O)NCc2ccccc2Cl)[nH]c1=O`?
AF4-AF9 inh: 34; PGC1a acetyl inh: inactive; ERAP1 inh: inactive; RAD54 inh: inactive; RAD52 inh: inactive; GSIS activator: inactive

What do the screens show for `Cc1ccc(C(C)C)c(OCCNCCc2ccccc2)c1`?
AF4-AF9 inh: inactive; ERAP1 inh: inactive; RAD54 inh: inactive; RAD52 inh: inactive; GSIS activator: 137.2

Results for Cc1noc(C)c1S(=O)(=O)N(C)C[C@H]1Oc2ccc(NS(=O)(=O)c3ccc(Cl)cc3)cc2C(=O)N([C@@H](C)CO)C[C@H]1C ?
AF4-AF9 inh: inactive; PGC1a acetyl inh: inactive; ERAP1 inh: inactive; RAD54 inh: inactive; RAD52 inh: inactive; GSIS activator: inactive

What do the screens show for `CN(C)C(=O)[C@@H]1[C@@H](CO)[C@@H]2Cn3c(ccc(C4=CCCC4)c3=O)[C@H]1N2C(=O)Nc1ccccc1`?
AF4-AF9 inh: inactive; ERAP1 inh: inactive; RAD54 inh: inactive; RAD52 inh: inactive; GSIS activator: inactive

Results for CCN(CC(=O)NCc1cccs1)C(=O)CCOc1ccccc1 ?
AF4-AF9 inh: inactive; PGC1a acetyl inh: inactive; ERAP1 inh: inactive; RAD54 inh: inactive; RAD52 inh: inactive; GSIS activator: inactive

How did O=c1[nH]c(CN2CCN(c3ccc(O)cc3)CC2)nc2scc(-c3ccc(Cl)cc3)c12 do in these assays?
AF4-AF9 inh: inactive; ERAP1 inh: inactive; RAD52 inh: inactive; GSIS activator: 52.8

How did CC1=C(/C=C/C(C)=C/C=C/C(C)=C/C(=O)Nc2ccc(O)cc2)C(C)(C)CCC1 do in these assays?
AF4-AF9 inh: inactive; PGC1a acetyl inh: inactive; ERAP1 inh: inactive; RAD54 inh: inactive; RAD52 inh: inactive; GSIS activator: 153

What do the screens show for `CN(C)c1ccc(C=C2SC(=S)NC2=O)cc1`?
AF4-AF9 inh: inactive; PGC1a acetyl inh: 51; ERAP1 inh: inactive; RAD54 inh: inactive; RAD52 inh: inactive; GSIS activator: inactive

Results for CCC(C)Sc1nc2c(c(=O)[nH]c(=O)n2C)n1Cc1ccc(Cl)cc1 (stereo not drawn) ?
PGC1a acetyl inh: inactive; RAD54 inh: inactive

How did CC1=CC(=O)C=CC1=Nc1ccc(N(C)C)cc1 do in these assays?
AF4-AF9 inh: 91; ERAP1 inh: inactive; RAD52 inh: inactive; GSIS activator: inactive

What do the screens show for `C[C@@H]1CN([C@H](C)CO)C(=O)c2cc(C#CCN(C)C)cnc2O[C@H]1CN(C)Cc1ccc(-c2ccccc2)cc1`?
AF4-AF9 inh: 27; PGC1a acetyl inh: inactive; ERAP1 inh: inactive; RAD54 inh: inactive; RAD52 inh: inactive; GSIS activator: inactive

How did Cc1c2c(n3c(nc4ccccc43)c1C#N)N(CCN(C)C)CC2 do in these assays?
AF4-AF9 inh: inactive; ERAP1 inh: 31; RAD52 inh: inactive; GSIS activator: inactive

How did COc1ccc(S(=O)(=O)Nc2cccc3c2O[C@@H](CN(C)C(=O)NC2CCCCC2)[C@@H](C)CN([C@@H](C)CO)C3=O)cc1 do in these assays?
AF4-AF9 inh: inactive; PGC1a acetyl inh: inactive; ERAP1 inh: inactive; RAD54 inh: inactive; RAD52 inh: inactive; GSIS activator: inactive

How did O=S(=O)(CCN1C=CC(C(F)(F)F)=NCC1)c1ccc(Cl)cc1Cl do in these assays?
AF4-AF9 inh: 44; PGC1a acetyl inh: inactive; RAD54 inh: inactive; RAD52 inh: inactive; GSIS activator: inactive

How did O=C1c2cccc3cccc(c23)C(=O)N1CC1CCN(CC(O)COc2ccc3ccccc3c2)CC1 (stereo not drawn) do in these assays?
AF4-AF9 inh: inactive; PGC1a acetyl inh: inactive; RAD54 inh: inactive; RAD52 inh: inactive; GSIS activator: inactive

Results for COCC(=O)N1CC2(C1)[C@H](c1ccccc1)[C@H](CO)N2C(=O)c1ccccc1 ?
AF4-AF9 inh: inactive; PGC1a acetyl inh: inactive; ERAP1 inh: inactive; RAD52 inh: inactive; GSIS activator: inactive

What do the screens show for `CCN(CC)c1ccc2nc3ccccc3[n+](CC)c2c1`?
RAD54 inh: 54.0

From PubChem
